Bioassay records as filed in PubChem.
rCAG RNA binder: r(CAG) repeat RNA binding; TO-PRO-1 dye displacement fluorescence; inhibition, % at 3 µM; 370,000 tested, 1.3% active;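 active = inhibition above the plate cutoff, the mean of all test compounds on that plate plus 3 SD, cut at about 35% in these data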;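 note: 0% = DMSO alone and 100% = 100 µM mitoxantrone as full dye displacement; higher means more dye released from RNA so lower well fluorescence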
ZTA DNA inh: counter-screen for EBNA-1 inhibitors: inhibitors of Epstein-Barr virus ZTA; P03206; ZTA-DNA binding, fluorescence polarization; inhibition, % at 11 µM; 320,000 tested, 0.15% active; AID 2234; in the data active = inhibition above about 33%
Target sequence (P03206 whole entry, looked up): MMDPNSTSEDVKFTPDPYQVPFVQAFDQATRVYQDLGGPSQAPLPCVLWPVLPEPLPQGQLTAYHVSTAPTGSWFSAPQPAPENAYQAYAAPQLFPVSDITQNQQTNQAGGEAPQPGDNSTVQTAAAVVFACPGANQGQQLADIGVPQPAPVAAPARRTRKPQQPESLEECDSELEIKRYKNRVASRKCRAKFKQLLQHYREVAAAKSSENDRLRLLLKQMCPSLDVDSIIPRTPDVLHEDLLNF
EBNA-1 inhibitor: blocks EBNA-1 binding to DNA | EBNA-1 DNA binding, fluorescence polarization | inhibition, % at 14.8 µM | 300,000 tested, 0.34% active; in the data active = inhibition above about 28%
PAFAH2 FP inh: PAFAH2 (human) inhibition | Q99487 | recombinant PAFAH2, FP-rhodamine activity probe, fluorescence polarization | inhibition, % at 3.39 µM | 340,000 tested, 0.99% active;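 active = inhibition above the mean over all tested compounds plus 3 SD, cut at about 30% in these data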;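 note: inhibitors block probe labeling of enzyme so polarization drops; 0% = enzyme with DMSO and 100% = wells lacking PAFAH2 protein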
PAFAH1B3 inh: blocks human PAF acetylhydrolase 1B catalytic subunit 3 | AID 492972 | recombinant PAFAH1B3, FP-rhodamine probe, fluorescence polarization | inhibition, % at 3.39 µM | 340,000 tested, 0.28% active;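 active = inhibition above the screen-wide average of all tested compounds plus 3 SD, cut at about 25% in these data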;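 note: 0% = enzyme with DMSO only and 100% = wells lacking PAFAH1B3 protein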
PAFAH1B2 inh: inhibitors of human PAFAH1B2; recombinant PAFAH1B2, FP-rhodamine activity probe, fluorescence polarization; 340,000 tested, 1.2% active; inhibition, % at 3.39 µM; P68402;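 active = inhibition above the mean of all tested compounds plus 3 SD, cut at about 24% in these data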;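 note: 0% = enzyme with DMSO and 100% = wells lacking PAFAH1B2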
Target sequence (P68402 whole entry, looked up): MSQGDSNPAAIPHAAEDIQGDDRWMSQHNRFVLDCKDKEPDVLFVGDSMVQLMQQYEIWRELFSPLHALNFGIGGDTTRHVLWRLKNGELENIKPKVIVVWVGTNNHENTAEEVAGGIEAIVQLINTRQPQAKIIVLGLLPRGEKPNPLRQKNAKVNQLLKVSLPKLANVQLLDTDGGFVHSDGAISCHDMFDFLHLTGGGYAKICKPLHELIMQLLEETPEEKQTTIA
PAFAH2 FP conf: PAFAH2 (human) inhibition, confirmed. inhibition, % at 3.39 µM. recombinant PAFAH2, FP-rhodamine activity probe, fluorescence polarization. shares compounds with PAFAH2 FP inh. 2,300 tested, 65% active;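 active = mean inhibition over three repeats above a set limit taken from the earlier primary screen, cut at about 30% in these data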;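 note: inhibitor blocks binding of rhodamine activity probe so polarization falls; 0% = enzyme with DMSO and 100% = wells lacking PAFAH2 protein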
* hit, by the source's call; / = no result given. The list is not random: actives were taken first. Their share in the collection is about 2.9%.

SMILES	rCAG RNA binder	ZTA DNA inh	EBNA-1 inhibitor	PAFAH2 FP inh	PAFAH1B3 inh	PAFAH1B2 inh	PAFAH2 FP conf
O=S(=O)(c1ccc(-c2csc(Nc3ccc(Br)cc3)n2)cc1)N1CCCC1	8	8	3	30*	6	1	-2
Cc1c(C(=O)OCC(=O)NC2CCCCC2)oc2ccccc12	-2	2	/	46*	10	2	48*
COc1ccc(C(=O)OCC(=O)NC(=O)NC2CCCC2)cc1OC	0	-21	/	30*	9	-4	27
COc1cc(/C=C/C(=O)OCC(=O)NCc2ccco2)ccc1OC(F)F	-2	8	9	39*	7	5	28
O=C(COC(=O)c1cc(-c2cccs2)nn1-c1ccccc1)Nc1cccc([N+](=O)[O-])c1	8	13	-7	32*	-6	-4	39*
O=C(Nc1nnc(SCc2ccccc2Cl)s1)C1COc2ccccc2O1 (stereo unspecified)	5	12	3	52*	5	11	41*
O=C1C(=O)N(CCCN2CCOCC2)C(c2ccc(F)cc2)/C1=C(\O)c1ccc2c(c1)OCCO2 (stereo unspecified)	10	17	3	48*	1	4	3
Cc1ccccc1S(=O)(=O)N1CCC(c2nc3ccccc3o2)CC1	0	/	/	/	/	/	/
COc1cccc(NC(=O)COC(=O)c2ccccc2F)c1	-1	3	-10	76*	7	-2	70*
COC(=O)[C@]12C[C@H](CC(=O)NCCCN3CCCC3=O)C(=O)N(CCC3=CCCCC3)C1=C[C@H](C1CCCC1)O[C@@H]2C	2	/	/	/	/	/	/
CCCCCCC(=O)Nc1c(O)c2ccccc2[nH]c1=O	3	-19	3	42*	11	10	22
CN(C(=O)COC(=O)/C=C/c1cccs1)C1CCCCC1	-2	/	/	75*	1	0	73*
COC(=O)C(C(=O)OC)C1OC23CN(S(=O)(=O)c4ccc(C)cc4)C=CC2(C)C3c2ccccc21 (stereo unspecified)	2	/	/	/	/	/	/
Cc1ccc(N2C(=O)C3Sc4[nH]c(=O)sc4C(c4ccccc4)C3C2=O)cc1 (stereo unspecified)	13	3	-20	7	8	20	/
CSc1ccc(C2C(C#N)=C(N)N(c3ccccc3)C3=C2C(=O)CCC3)cc1 (stereo unspecified)	-2	9	-1	4	-1	3	/
CCOc1ccc(/C=N/O)cc1	4	-28	9	-1	-2	4	/
Cc1occc1-c1nnc(SCC(=O)N2CCN(c3ncccn3)CC2)n1-c1ccccc1	2	/	/	/	/	/	/
CC(C)(C)NC(=O)COC(=O)c1ccc(O)cc1	0	-4	8	64*	1	0	53*
O=C(CS(=O)(=O)Cc1ccccc1)Nc1ccc(Cl)cn1	-3	-8	-5	61*	1	9	40*
CN(C(=O)COC(=O)c1ccc(Cl)s1)C1(C#N)CCCCC1	-13	/	/	30*	-7	0	13
COc1ccc2[nH]c3c(c2c1)CCN[C@]31C(=O)N(c2ccccc2)c2ccccc21	3	/	/	/	/	/	/
CCOC(=O)[C@]12CCCC=C1N(Cc1cccc3ccccc13)C(=O)[C@H](CC(=O)N1CCCC1)C2	1	/	/	/	/	/	/
COc1ccccc1CCC(=O)OCC(=O)Nc1cccc(S(=O)(=O)N2CCCCC2)c1	2	-4	-6	7	-2	1	/
C=CCN1C(=O)[C@@H](CC(=O)N2CCC(c3ccccc3)CC2)[C@]2(C(=O)OC)CCCCC=C12	2	/	/	/	/	/	/
COC(=O)c1ccc(-n2cncn2)c([N+](=O)[O-])c1	1	-16	-3	2	2	3	/
SMILES	rCAG RNA binder	ZTA DNA inh	EBNA-1 inhibitor	PAFAH2 FP inh	PAFAH1B3 inh	PAFAH1B2 inh	PAFAH2 FP conf
CC(C)[C@H](NC(=O)c1ccccc1)C(=O)N1CCC[C@H]1C(=O)NCc1ccccc1	2	/	/	/	/	/	/
CCCOc1ccccc1/C=C(\C#N)C(=O)Nc1cccc(C)n1	2	-16	-7	58*	9	2	52*
CC1OC23CCCCC2C(C#N)(C(=N)O3)C1(C#N)C#N (stereo unspecified)	-2	1	-2	11	14	11	/
C/C=C/C(=O)OCC(=O)Nc1ccc(SC(F)F)cc1	1	5	-14	56*	1	3	48*
O=C(OCc1nnc(-c2ccccc2)o1)c1cccc(S(=O)(=O)N2CCOCC2)c1	-3	-9	5	57*	-6	-2	40*
O=[N+]([O-])c1c(Nc2ccccc2O)ccc2nonc12	1	-11	-2	-3	8	-2	/
COc1cccc(CC(=O)OCC(=O)NC2(C#N)CCCCC2)c1	-4	6	2	32*	4	1	14
O=C(OCc1nnc(-c2ccc(Br)cc2)o1)c1ccco1	-4	4	5	54*	10	1	42*
CCOC(=O)c1ccccc1NC(=O)COC(=O)c1ccc(OCC(=O)N2CCOCC2)c(OCC)c1	5	/	/	35*	-1	-5	24
COc1ccccc1CCn1cnc(-c2ccc(F)cc2)c1C(C)C	-1	/	/	/	/	/	/
Cc1ccc(S(=O)(=O)N(C)C)cc1NC(=O)COC(=O)/C=C/c1ccc2c(c1)OCO2	4	7	-3	57*	0	-2	47*
CCC(CC)C(=O)N(C)c1c(C)nc2c(OCc3ccc(C(F)(F)F)cc3)cccn12	-3	/	/	/	/	/	/
CSCc1c(C(=O)OCC(=O)NC2CCCCC2)oc2ccccc12	6	1	/	57*	4	0	60*
COc1cc(C(=O)OCC(=O)Nc2ccc(C(C)=O)cc2)ccc1OCC(=O)N1CCOCC1	0	6	6	61*	6	7	58*
CC(=O)c1cccc(NC(=O)COC(=O)c2cccc(N3C(=O)c4ccccc4C3=O)c2)c1	4	9	4	52*	6	-1	46*
COc1ccc(/C=C/C(=O)OCC(=O)Nc2ccc(OC)c(S(=O)(=O)N3CCCCC3)c2)cc1	6	9	2	29	-8	-8	/
COC(=O)C1=CN(c2ccc(OC)cc2OC)C(N)=C(C#N)C1c1ccccc1F (stereo unspecified)	8	/	/	/	/	/	/
Cc1cccc(C(=O)O/N=C(\N)Cc2cccc3ccccc23)c1	/	-4	-4	75*	-2	5	74*
Cc1ccc(C(=O)OCC(=O)Nc2ccc3[nH]c(=O)[nH]c3c2)cc1S(=O)(=O)N1CCOCC1	0	-28	-10	2	2	-1	/
CN(C)S(=O)(=O)c1cccc(NC(=O)COC(=O)/C=C/c2ccco2)c1	13	-8	-1	55*	2	3	47*
O=C(COC(=O)c1cccs1)NCC1CCCO1 (stereo unspecified)	1	10	7	35*	0	3	16
Cc1[nH]nc2c1C(c1ccccc1)N(Cc1ccccc1)C2=O (stereo unspecified)	3	/	/	/	/	/	/
